# Rows were chosen to be rich in hits. Some 3.7% of all compounds tested hit in one or more screens of this group.
# BoNT F protease: BoNT F light chain protease inhibition | inhibition, % at 10 µM | 0.22% of 360,000 active | Multiplex microsphere protease cleavage assay, flow cytometry; in the data active = inhibition above about 35%, passing the limit was not always enough; inconclusive = no clear call, values can overlap the other calls; note: plate controls were buffer without enzyme for full effect and enzyme alone for no effect
# BoNT-A LC inh2: blocks Botulinum neurotoxin A light chain protease; multiplex microsphere protease substrate cleavage, flow cytometry; inhibition, % at 10 µM; 0.17% of 360,000 active; AID 588499; note: plate controls were buffer without enzyme for full effect and enzyme alone for no effect
# MazEF act: MazEF (E. coli) toxin RNase activation | P0AE70 | FAM/BHQ RNA-DNA oligo cleavage fluorescence, 5 h | activation, % at 20 µM | 0.32% of 350,000 active | AID 504720; in the data active = activation above about 50%
# Target sequence (P0AE70 whole entry, looked up): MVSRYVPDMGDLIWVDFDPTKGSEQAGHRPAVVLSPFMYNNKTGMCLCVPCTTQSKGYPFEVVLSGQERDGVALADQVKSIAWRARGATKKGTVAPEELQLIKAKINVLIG
# Anthrax LF inh2: inhibitors of Bacillus anthracis lethal factor protease; P15917; multiplex microsphere protease cleavage assay, LF; inhibition, % at 10 µM; 0.12% of 360,000 active; note: plate controls were buffer without enzyme for full effect and enzyme alone for no effect
# Bead autofluor: counter-screen for toxin protease inhibitors: compound fluorescence | 3.1% of 360,000 active | AID 624483 | fluorescence intensity (test concentration not listed) | compound autofluorescence counterscreen, microsphere flow cytometry; hits give high values; in the data active = fluorescence intensity above about 16000; inconclusive = no clear call, values can overlap the other calls
# Starred values were filed as active, the others as inactive; u = inconclusive; x = no result given. Cut-off read from the data, not from the text of the source, unless noted: active = inhibition above about 30%; inconclusive = no clear call, values can overlap the other calls; inactive = below that.
SMILES,BoNT F protease,BoNT-A LC inh2,MazEF act,Anthrax LF inh2,Bead autofluor
Cc1cc(CN2CCN(CC(=O)Nc3cc(Cl)ccc3-n3cncn3)CC2)no1,5,0,-4,0,4869
COc1ccc(S(=O)(=O)N(Cc2ccccc2)c2ccccc2C(=O)N2CCOCC2)cc1,5,1,22,0,3555
Cc1nc2ccc(S(=O)(=O)Nc3ccccc3C)cc2s1,-8,-5,9,-4,17531*
CC1(Cc2ccccc2Cl)C(=O)Nc2ccc(OC(F)(F)F)cc21 (stereo unspecified),1,0,x,0,3643
CNc1ccc(-c2cccc(C(=O)N3CCOCC3)c2)cn1,-2,0,x,-4,4024
COc1ccc(N2CCN(c3oc(-c4ccccc4OC)nc3C#N)CC2)cc1,-5,-3,4,-4,21565*
CN1CCN(C(=O)c2ccc(CNS(=O)(=O)c3cccc(Cl)c3)cc2)CC1,4,0,9,0,6118
CN(C1CCCCC1)S(=O)(=O)c1ccc(SCC(=O)C(C)(C)C)nc1,14,-4,4,4,u
COc1cccc(CNC(=O)c2ccc(S(=O)(=O)N3CCCCC3)cc2)c1,-1,0,3,-4,3688
CCOc1cccc2sc(N(CCCN(C)C)C(=O)c3ccc(S(=O)(=O)N4CCc5ccccc5C4)cc3)nc12,-11,0,50*,-4,4388
C=CCc1ccc(OCCOCCN(C)C)c(OC)c1,14,0,-1,-2,3818
O=C(/C=C/[C@H]1O[C@@H](n2cnc3c(NC(=O)c4ccccc4)ncnc32)[C@H](O)[C@@H]1O)NCc1ccc2c(c1)OCO2,-7,-1,x,-4,5468
COCCOC(=O)c1c(C)n(C)c2ccc(OC(=O)c3ccco3)cc12,2,u,-2,-4,22026*
O=C(CNc1cccc(S(=O)(=O)N2CCCCC2)c1)Nc1ccc(C(F)(F)F)cc1,-2,0,10,2,3852
CCOc1ccc(NC(=O)COC(=O)CCC(=O)c2cccs2)cc1,0,0,4,1,3080
Cc1cccc(N2C(=O)CC(N(C(=O)c3ccco3)c3cccc(C)c3)C2=O)c1 (stereo unspecified),-7,u,-3,0,17561*
CCOc1cc(C(=S)N2CCOCC2)ccc1OS(=O)(=O)c1ccc(C)cc1,u,-1,7,-10,3893
O=C(CCC(=O)OCC(F)(F)C(F)F)Nc1ccc(F)cc1F,2,0,2,-2,2481
CC(=O)NC(c1cccc(F)c1)c1nc(-c2cnc3ccccc3c2)cs1 (stereo unspecified),-2,0,x,-3,3906
COc1ccc(C)cc1NC(=O)COC(C)=O,-2,0,7,-2,16638*
Cc1cccc(S(=O)(=O)NC(=O)C2(C)CCN2C(=O)Cc2ccc(Cl)cc2Cl)c1 (stereo unspecified),1,-1,x,3,3870
CCC(=O)N1CCCC(C)(C(=O)Nc2ccc(C)c(C)c2)C1 (stereo unspecified),6,0,x,-6,3734
Cc1onc(-c2c(F)cccc2Cl)c1C(=O)Nc1sc2c(c1C(N)=O)CCC2,-2,-1,-8,-3,16903*
CCOc1cc(C2C(C#N)=C(N)SC(N)=C2C#N)ccc1OCCN1CCOCC1,4,1,1,-3,8863
Cn1c(N)c(C(=O)COC(=O)C2Cc3ccccc3CN2S(C)(=O)=O)c(=O)n(C)c1=O (stereo unspecified),3,0,2,-5,3949
SMILES,BoNT F protease,BoNT-A LC inh2,MazEF act,Anthrax LF inh2,Bead autofluor
CCSc1nc2ccccc2n1C(=O)c1ccc(S(=O)(=O)N2CCCCC2)cc1,-4,-3,-62,-2,20953*
CCN(C(=O)C1CC1)C1CCS(=O)(=O)C1 (stereo unspecified),3,2,-2,-4,4069
CCOC(=O)c1nnn(-c2nonc2N)c1CN1CCCCCC1,4,1,5,-2,16135*
OC[C@@H]1CN(Cc2ccc3c(c2)OCO3)C[C@H](n2cnc3c(NC4CC4)ncnc32)O1,3,0,x,1,3675
COc1ccc(N2CCN(Cc3cc4c(cc3O)CCC4)CC2)cc1,-5,-4,6,0,22399*
COc1c(N)c2c(c([N+](=O)[O-])c1OC)C(=O)OC2,0,0,4,-4,3964
CN1C(=O)c2ccccc2CC12c1ccccc1C(=O)N2C (stereo unspecified),3,0,6,-2,3480
C[C@@H]1OC(C2CCCCC2)N(C)[C@H]2C[C@H]3c4[nH]c5ccccc5c4CCN3C[C@@H]12 (stereo partly specified),-7,6,x,4,6824
COc1ccc(-c2ccc3c(c2)c(Sc2ccccc2)c(-c2ccccc2)n3C)cn1,-5,0,x,-8,5373
O=C1c2cccc3c(O)ccc(c23)C(=O)N1Cc1ccccc1,111*,1,380*,51*,7829
O=C1N(CCCN2C(=O)C3(OCCO3)c3ccccc32)c2ccccc2C12OCCO2,-5,-6,-4,0,21454*
COc1ccc(NC(=O)C2OC3OC(C)(C)OC3C3OC(C)(C)OC23)cc1 (stereo unspecified),-1,-1,-2,0,23845*
Cc1ccc(NC(=O)CSC2=C(C#N)C(c3ccc4c(c3)OCO4)CC(=O)N2)cc1C (stereo unspecified),4,2,-2,-7,22137*
CCOC(=O)N1CCC(n2c(SCC(=O)NCCC3=CCCCC3)nc3ccccc3c2=O)CC1,9,7,1,-1,19812*
Cc1ccc(S(=O)(=O)N(C)c2ccc(C(=O)NCCc3ccccc3)cc2)cc1,9,2,-2,0,4904
COc1ccc2c(Cl)c(C(=O)N/N=C/c3c(C)[nH]c4ccccc34)sc2c1,-8,36*,-12,22,20361*
CC(C)Sc1nnc([C@@H](N)Cc2ccccc2)o1,0,0,1,2,16323*
O=C1c2ccccc2-c2cc(Br)ccc2NC1O (stereo unspecified),-14,0,-16,-11,3457
CN(C)S(=O)(=O)N(CC(=O)Nc1ccc(F)c(F)c1)c1ccccc1,0,1,-4,-1,19146*
O=C(c1cc(-c2ccccc2)nc2ccccc12)N1CCC2(CC1)OCCO2,-2,-1,-7,0,23724*
Cc1ccc(C(=O)c2sc3nsc(C)c3c2N)cc1,2,4,62*,2,2655
CC1C(c2ccccc2)C(C#N)(C#N)C2(C#N)C(=O)NC1(N)C2C (stereo unspecified),-50,-29,0,-10,37669*
COc1cc(C(O)c2nc(-c3cc4ccccc4o3)cs2)ccc1F (stereo unspecified),-2,0,x,-2,4010
Cc1ccc(N/C(SCc2ccccc2C)=C(/C#N)C(=O)NCc2ccco2)cc1C,-2,-1,-8,-7,22786*
Cn1sc(NC(=O)c2cccc(Cl)c2)nc1=O,1,2,-5,-2,22807*
SMILES,BoNT F protease,BoNT-A LC inh2,MazEF act,Anthrax LF inh2,Bead autofluor
CCN(CC)c1ccc(NC(=O)COC(=O)c2cccs2)cc1,0,0,-2,-3,22712*
CCCc1c(C(=O)N/N=C(\C)c2ccccn2)nnn1-c1nonc1N,-5,0,9,2,3873
COCCCN1C(=O)c2ccc(C(=O)O)cc2C1=O,7,6,4,-3,21024*
Cc1c(Cl)cccc1NC(=O)CN1CCN(CCO)CC1,2,2,12,-11,22331*
COc1ccc2c(c1)/C(=C/c1cnc[nH]1)C(=O)N2,2,0,0,-12,6058
CC(C)(C)c1ccc(CC(=O)N2CCC2(C)C(=O)Nc2cnc3ccccc3c2)cc1 (stereo unspecified),-4,-1,x,0,4053
